# Screens deposited in PubChem BioAssay by National Center for Advancing Translational Sciences (NCATS).
# GLP1R ag – agonists of human GLP-1 receptor; HEK293 GLP-1R CRE-luciferase, luminescence, 4-6 h; cells express a hypersensitive GLP-1R form; Potency, µM (series often up to 45.6 µM), actives largely listed as activators; 380,000 tested, 0.007% active; AID 624172
# Target sequence (P43220 whole entry, looked up): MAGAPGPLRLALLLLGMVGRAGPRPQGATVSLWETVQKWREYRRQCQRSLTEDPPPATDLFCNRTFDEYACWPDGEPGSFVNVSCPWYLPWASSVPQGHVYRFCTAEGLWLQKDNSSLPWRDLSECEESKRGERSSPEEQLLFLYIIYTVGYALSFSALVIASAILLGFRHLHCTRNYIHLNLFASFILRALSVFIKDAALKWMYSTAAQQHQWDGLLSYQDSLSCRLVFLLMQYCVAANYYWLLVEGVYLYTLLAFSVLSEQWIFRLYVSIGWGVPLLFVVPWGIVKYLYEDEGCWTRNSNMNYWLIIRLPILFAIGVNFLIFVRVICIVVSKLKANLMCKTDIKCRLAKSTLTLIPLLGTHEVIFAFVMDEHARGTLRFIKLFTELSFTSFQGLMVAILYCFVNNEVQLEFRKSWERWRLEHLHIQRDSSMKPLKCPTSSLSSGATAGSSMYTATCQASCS
# GLP1R inv ag – acts as inverse agonist at human GLP-1 receptor | Potency, µM (series often up to 38.3 µM), hits mostly inhibitors | 410,000 tested, 1.6% active | P43220 | HEK293 GLP-1R CRE-luciferase, luminescence, 24 h; GLP-1R form is constitutively active; further: nearly all actives have a fitted effect of over 55% in size
#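 Stable HEK293 clone (constitutively active GLP-1R + cAMP-response luciferase); 200 cells/uL plated, 12 h pre-culture, compound 24 hr, 37 deg C/5% CO2; detection reagent 12 min RT; luminescence.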
# ClpP mod – qHTS Assay for Activators of ClpP; 340,000 tested, 1.9% active; ATP-dependent Clp protease proteolytic subunit (Bacillus subtilis (strain 168)), P80244; purified B. subtilis ClpP, FRET peptide cleavage, 20 min; Potency, µM (top dose mostly 57.5 µM); active means well fitted falling curve with a large enough effect; inconclusive means small, poorly fitted or top-dose-only effect; inactive means no such curve, though single readings can be large or run the other way; further: the source files actives as falling curves though it sought activators and does not explain the sign; nearly all actives have a fitted effect of over 65% in size
# Target sequence (P80244 whole entry, looked up): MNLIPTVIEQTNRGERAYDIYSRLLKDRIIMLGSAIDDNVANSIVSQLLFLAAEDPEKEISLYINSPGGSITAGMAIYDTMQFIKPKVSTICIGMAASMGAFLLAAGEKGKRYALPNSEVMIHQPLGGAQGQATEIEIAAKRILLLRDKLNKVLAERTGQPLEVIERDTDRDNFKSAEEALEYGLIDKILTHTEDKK
#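 Purified B. subtilis ClpP, 10 microg/mL final in Tris/HCl pH8 with KCl, BSA, glycerol and Tween-20, cleaved an Abz/nitrotyrosine-quenched decapeptide. Fluorescence (ex 320, em 430) was read at 0 and 20 min at room temperature. Delta was normalized to 5.8 microM ADEP and DMSO/no-enzyme controls.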
# HEK293 tox – cytotoxicity counter-screen for GLP-1 receptor inverse agonists; 410,000 tested, 0.13% active; HEK293 cAMP-luciferase reporter cells, luminescence, 24 h; Potency, µM (highest dose often 38.3 µM), usual class: inhibitors;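 further: loss of luciferase light is scored as toxicity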
#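 Seeding density was 200 cells/uL; after overnight-length (12 h) culture, 23 nL compounds went on for 24 h at 37 °C. Readout used a luciferase detection reagent, luminescence taken after 12 min at room temperature.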
# Hits are given with their value; - = inactive; ? = inconclusive; . = no result shown. The list is not random: actives were taken first. Their share in the collection is about 3.2%. Unless noted, the call rests on the fitted dose curve; in most records, active means well fitted curve in the direction sought with a large enough effect; inconclusive means small, poorly fitted or top-dose-only effect, or another doubt; inactive means no such curve, though single readings can be large; an effect the other way counts as inactive or inconclusive.
SMILES,GLP1R ag,GLP1R inv ag,ClpP mod,HEK293 tox
CNC(=S)N/N=C/c1c(C)cccc1Cl,-,?,-,?
O=C1c2cccc(NCCCNCCO)c2C(=O)c2cccc(NCCCNCCO)c21,-,?,-,7.94µM
CCN1CCCC1CNC(=O)c1cc2c(-c3cccc(OC)c3)nn(C)c2s1 (centres undefined),-,?,32µM,?
COc1ccc(S(=O)(=O)N2CCOCC2)cc1NC(=O)CCCSc1ccccc1,-,-,-,-
CCN(c1ccccc1)S(=O)(=O)c1cccc(C(=O)NCC(c2ccco2)N2CCCCC2)c1 (centres undefined),-,?,.,-
O=C(Nc1cccnc1)c1cccc(-c2cc3ccccc3oc2=O)c1,-,-,.,-
COC(=O)C1CSC(C(=O)OC)N1C(=O)Nc1ccc(Cl)cc1 (centres undefined),-,-,32µM,-
COc1ccccc1CNc1ccccc1F,-,-,.,-
O=C(CCC1CCN(Cc2ccccc2)CC1)c1ccc2c(c1)NCCCC2,-,.,.,.
CCCn1c(=O)c2c(nc3n2CCCN3CCc2ccccc2)n(C)c1=O,-,?,-,-
Cc1ccc(C)c(OCc2cc(C(=O)NC3CCN(Cc4ccccc4)CC3)no2)c1,-,2.24µM,-,-
Cn1c(CNc2ccc(Cl)cc2)nnc1SCC#N,-,-,-,-
Cc1cc(Nc2ccccc2C)nc(-n2nc(C)cc2C)n1,.,-,-,-
COC(=O)c1cc(O)cc(OC)c1C(=O)c1c(O)cc(C)cc1O,-,-,-,-
Oc1c(Cl)cc(Oc2cc(Cl)c(O)c(CN3CCOCC3)c2)cc1CN1CCOCC1,-,11µM,.,-
O=CN/C=C/c1cc(O)ccc1O,-,-,22.4µM,-
CSc1ccc(Cl)c(C(=O)OCC(=O)Nc2ccccc2OC(F)F)c1,-,-,28µM,-
COc1ccc(CNC(=O)CCCCCn2c(=O)[nH]c3ccccc3c2=O)cc1,.,-,?,-
Cc1ccc(-c2cc(N)n(Cc3ccc(Cl)cc3)n2)cc1,-,11µM,-,-
Cc1cc2c(cc1C)CSC(c1c(O)ccc3ccccc13)SC2,-,12.6µM,-,?
Cc1oc(-c2ccccc2)nc1CNC(=O)Nc1ccccc1,.,?,-,-
COc1ccc(OCCn2cc(C(=O)c3ccco3)c3ccccc32)cc1,.,?,?,-
COc1ccc(-c2cc3cc4c(cc3cn2)OCO4)cc1,-,?,14µM,?
COc1ccc(-n2cc(C(=O)OCc3ccc(F)c(F)c3)c3ccccc3c2=O)cc1,.,-,-,-
CC1NC(=S)N(Cc2ccccc2)C1=O (centres undefined),-,?,.,-
SMILES,GLP1R ag,GLP1R inv ag,ClpP mod,HEK293 tox
Cc1cc(=O)oc2cc(OCC(=O)NCc3ccco3)ccc12,-,-,28µM,-
CCCCN1CC(C(=O)NCc2ccc(C)cc2)CC1=O (centres undefined),-,-,20µM,-
COc1cccc(-c2nc(CSCC(=O)NCCc3ccc(Cl)cc3)c(C)o2)c1,.,?,-,-
CC(=O)N1CCC2(CC1)NC(=O)N(c1ccccc1)N2,-,?,.,-
Cc1cccc(C)c1Nc1c(-c2ccc(Cl)s2)nc2ncccn12,.,?,-,-
O=C(COc1ccc([N+](=O)[O-])cc1)Nc1cc(S(=O)(=O)N2CCCCC2)ccc1N1CCCCC1,-,-,-,-
CCC(=O)N1CCc2cc(Br)cc(S(=O)(=O)N3CCC(C(=O)Nc4cccc(C)c4)CC3)c21,.,?,-,-
Cn1c(=O)c2c(nc(NCC3CCCO3)n2C)n(C)c1=O (centres undefined),-,-,-,-
CC(=O)Oc1ccc(NC(=O)C2CCCCC2)c(C(=O)O)c1,-,-,28µM,-
Cc1cc(/C=C2\SC(=S)N(C)C2=O)c(C)n1-c1cccc(O)c1,-,2.8µM,-,-
COc1cccc(OC(C)c2ccnc3nc(/N=C/N(C)C)nn23)c1 (centres undefined),-,-,31.6µM,-
Cc1ccc(C(=O)c2ccccc2C(=O)OCC(=O)Nc2ccc(SC(F)F)cc2)cc1,-,8.9µM,-,-
CCOc1ccc2[nH]c(=O)c(CN(CCO)C(=O)c3ccccc3F)cc2c1,-,-,31.6µM,-
CCOc1ccc(CNC(=O)c2oc3c(c2C)-c2nn(Cc4cccc(Cl)c4)cc2CC3)cc1,.,11µM,-,-
Cc1ccc(NC(=O)CSc2nc(=O)n(CCN3CCOCC3)c3c2CCC3)c(C)c1,.,-,-,-
O=C(NNC(=S)NC(=O)c1ccccc1Cl)c1cccc([N+](=O)[O-])c1,-,-,-,-
CS(=O)(=O)c1ccc(C(=O)OCC(=O)N2CC(=O)Nc3ccccc32)cc1[N+](=O)[O-],.,.,-,.
CCOc1ccc(S(=O)(=O)Nc2cccc(-c3ccc(N4CCCC4)nn3)c2)cc1,.,?,-,-
CCO[C@H]1OC(C(=O)NCc2ccccc2)=C[C@@H](c2ccc(C(F)(F)F)cc2)[C@@H]1CCCO,-,10µM,-,-
COc1ccc(-c2cc(C(F)(F)F)n3nc(C(=O)NCCCn4ccnc4)cc3n2)cc1,-,?,28µM,-
COc1ccc(C2c3ccc4ccccc4c3Oc3ncn(CCCO)c(=N)c32)cc1 (centres undefined),-,5.6µM,.,?
COc1ccc(-c2cc(C(F)(F)F)nc(S(=O)(=O)CCCC(=O)Nc3ccccc3C(F)(F)F)n2)cc1OC,.,-,-,-
CCOc1ccc2nc(SCC(=O)Nc3ccc(F)cc3)nc(-c3ccccc3)c2c1,.,-,-,-
CC1CCCN(CCOc2ccc3ccccc3c2Br)C1 (centres undefined),-,10µM,.,?
N#C/C(=C\c1cc(Br)c(O)c(Br)c1)c1nc2ccccc2c(=O)[nH]1,.,-,25µM,-
SMILES,GLP1R ag,GLP1R inv ag,ClpP mod,HEK293 tox
O=C(COC(=O)C(O)c1ccccc1)NC12CC3CC(CC(C3)C1)C2 (centres undefined),-,-,-,-
COc1ccc(-c2cc(C(=O)N3CCN(c4cccc(C)c4C)CC3)c3ccccc3n2)cc1OC,-,?,25.1µM,-
COc1cccc(-c2nn(C)c3sc(C(=O)NCc4ccco4)cc23)c1,-,?,22µM,-
O=C(COc1ccccc1)Nc1cc(C(F)(F)F)ccc1N1CCCC1,-,13µM,-,-
Cc1cc([N+](=O)[O-])ccc1NC(=S)NC(=O)C(c1ccccc1)c1ccccc1,-,10µM,-,?
CCN(CC)CCN(C(=O)c1cc2ccccc2cc1OC)c1nc2ccc(OC)cc2s1,-,5.62µM,-,-
CCCCC(=O)Nc1nc(-c2ccc(S(=O)(=O)N3CCOCC3)cc2)cs1,-,-,28.2µM,-
O=C(Cc1ccc(F)cc1)Nc1ccccc1N1CCCC1,-,?,-,-
CC1(C)Cc2c(c(N3CCOCC3)nc3sc(C#N)c(N)c23)CS1,-,-,28µM,-
